For some of these results: Results with a measured potency or affinity are listed apart.

Parameters in all cases: scale not given: direction of the effect not stated beside the values
Assay [1] has as its target Protein translocase subunit SecA (Escherichia coli (strain K12)) (UniProt P10408). Put plainly: Assay to Identify E. coli SecA ATPase Inhibitors. It counts as functional. To be noted: 30 µM.
Assay [2] has as its target T1, Ubiquitin-activating enzyme e1, putative (Leishmania donovani (strain BPK282A1)) (UniProt E9BSI1).
T1 sequence (whole entry): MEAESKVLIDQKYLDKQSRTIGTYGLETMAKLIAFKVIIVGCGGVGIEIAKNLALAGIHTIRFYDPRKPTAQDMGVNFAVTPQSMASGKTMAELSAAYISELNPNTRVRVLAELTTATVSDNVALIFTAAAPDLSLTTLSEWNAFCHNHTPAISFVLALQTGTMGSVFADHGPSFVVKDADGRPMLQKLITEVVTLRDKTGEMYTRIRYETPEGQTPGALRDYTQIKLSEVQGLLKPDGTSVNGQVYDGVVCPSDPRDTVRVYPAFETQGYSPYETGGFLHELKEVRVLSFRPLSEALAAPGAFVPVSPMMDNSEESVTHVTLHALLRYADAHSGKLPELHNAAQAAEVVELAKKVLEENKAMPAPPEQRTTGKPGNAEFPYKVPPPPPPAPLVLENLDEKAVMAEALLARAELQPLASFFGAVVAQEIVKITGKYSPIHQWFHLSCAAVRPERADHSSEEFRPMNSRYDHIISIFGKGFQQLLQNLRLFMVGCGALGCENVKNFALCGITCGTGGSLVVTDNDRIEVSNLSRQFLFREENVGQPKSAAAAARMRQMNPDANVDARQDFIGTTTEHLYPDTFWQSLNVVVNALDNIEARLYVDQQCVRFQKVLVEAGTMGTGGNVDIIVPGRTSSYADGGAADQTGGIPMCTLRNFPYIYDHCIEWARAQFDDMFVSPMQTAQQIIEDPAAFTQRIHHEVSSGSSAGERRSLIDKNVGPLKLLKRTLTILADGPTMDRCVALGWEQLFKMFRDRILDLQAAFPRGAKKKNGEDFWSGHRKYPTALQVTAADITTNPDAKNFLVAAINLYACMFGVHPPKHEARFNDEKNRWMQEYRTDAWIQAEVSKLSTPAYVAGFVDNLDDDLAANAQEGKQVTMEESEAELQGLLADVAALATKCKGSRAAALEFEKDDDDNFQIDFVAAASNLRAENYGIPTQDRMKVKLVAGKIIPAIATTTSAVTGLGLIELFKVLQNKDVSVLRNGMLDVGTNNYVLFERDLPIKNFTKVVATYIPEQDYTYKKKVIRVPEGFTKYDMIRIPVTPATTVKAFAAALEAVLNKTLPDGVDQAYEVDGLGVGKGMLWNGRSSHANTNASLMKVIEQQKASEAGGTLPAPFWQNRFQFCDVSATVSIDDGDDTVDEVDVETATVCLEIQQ
Put plainly: Leishmania donovani Ubiquitin Activating Enzyme (LdE1). As to conditions: 30 µM. Type of assay: functional.

The target of assay [3] is AMP-activated protein kinase, AMPK (Homo sapiens) (UniProt P54646+O43741+P54619+Q9UGJ0+Q9Y478+Q13131+Q9UGI9). Put plainly: AMP-dependent Kinase enzyme assay. An in vitro enzyme assay that detects ADP turnover that is directly proportional to AMPK activity. This uses naive AMPK that is activated during the assay with MK-8722. Type of assay: functional. To be noted: 30 µM.

The target in assay [4] is Sialic acid-binding Ig-like lectin 9 (Homo sapiens) (UniProt Q9Y336). Put plainly: Hs-Siglec9 ALPHAscreen SOP 20170721. As to conditions: 10 µM. (In general: Alpha assays give light when donor and acceptor beads are brought close together.)
A further assay relates to Trypanosoma cruzi. Put plainly: Trypanosoma cruzi phosphomannomutase and mannose-1-phosphate guanylyltransferase assay. It counts as functional. As to conditions: 10 µM.
The target in assay [5] is T2, Arginase-2, mitochondrial (Homo sapiens) (UniProt P78540).
T2 sequence (whole entry): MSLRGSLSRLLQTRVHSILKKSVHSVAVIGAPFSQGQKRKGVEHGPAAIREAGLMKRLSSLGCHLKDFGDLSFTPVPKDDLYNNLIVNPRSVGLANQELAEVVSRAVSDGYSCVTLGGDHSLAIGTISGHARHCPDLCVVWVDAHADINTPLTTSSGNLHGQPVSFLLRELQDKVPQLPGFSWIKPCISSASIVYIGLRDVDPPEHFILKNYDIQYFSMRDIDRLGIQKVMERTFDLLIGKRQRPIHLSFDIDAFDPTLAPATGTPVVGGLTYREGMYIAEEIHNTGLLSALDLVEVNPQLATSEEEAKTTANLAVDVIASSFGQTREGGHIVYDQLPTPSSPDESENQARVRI
Put plainly: in vitro enzyme assay to detect the production of urea directly proportional to the activity of Arginase II. Note: in the data most compounds retested in dose-response had high values. Type of assay: functional. As to conditions: 33.3 µM.

Assay [6] concerns the target T3, Proteasome subunit beta (Trypanosoma cruzi) (UniProt O96673).
T3 sequence (whole entry): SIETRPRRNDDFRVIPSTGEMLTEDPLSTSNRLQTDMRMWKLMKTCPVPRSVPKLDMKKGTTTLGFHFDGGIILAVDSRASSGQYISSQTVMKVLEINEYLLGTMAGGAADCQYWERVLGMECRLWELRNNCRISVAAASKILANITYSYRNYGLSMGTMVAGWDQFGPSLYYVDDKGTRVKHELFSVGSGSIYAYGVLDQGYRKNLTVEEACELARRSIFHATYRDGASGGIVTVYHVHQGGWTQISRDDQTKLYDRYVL
Put plainly: Trypanosoma cruzi proteasome chymotrypsin-like activity (TcProtChymo) assay. Note: in the data most compounds retested in dose-response had high values. Type of assay: functional. To be noted: 9.37 µM.

The species named for another assay is Homo sapiens. Put plainly: To identify inhibition of the IFN signalling (Jak-Stat) pathway via expression of an eGFP reporter gene under the control of an IFN-stimulated response element (ISRE) containing MxA promoter. It counts as functional. As to conditions: 30 µM.
Assay [7] has as its target T4, Tyrosyl-tRNA synthetase, putative (Trypanosoma cruzi (strain CL Brener)) (UniProt Q4DSP6).
T4 sequence (whole entry): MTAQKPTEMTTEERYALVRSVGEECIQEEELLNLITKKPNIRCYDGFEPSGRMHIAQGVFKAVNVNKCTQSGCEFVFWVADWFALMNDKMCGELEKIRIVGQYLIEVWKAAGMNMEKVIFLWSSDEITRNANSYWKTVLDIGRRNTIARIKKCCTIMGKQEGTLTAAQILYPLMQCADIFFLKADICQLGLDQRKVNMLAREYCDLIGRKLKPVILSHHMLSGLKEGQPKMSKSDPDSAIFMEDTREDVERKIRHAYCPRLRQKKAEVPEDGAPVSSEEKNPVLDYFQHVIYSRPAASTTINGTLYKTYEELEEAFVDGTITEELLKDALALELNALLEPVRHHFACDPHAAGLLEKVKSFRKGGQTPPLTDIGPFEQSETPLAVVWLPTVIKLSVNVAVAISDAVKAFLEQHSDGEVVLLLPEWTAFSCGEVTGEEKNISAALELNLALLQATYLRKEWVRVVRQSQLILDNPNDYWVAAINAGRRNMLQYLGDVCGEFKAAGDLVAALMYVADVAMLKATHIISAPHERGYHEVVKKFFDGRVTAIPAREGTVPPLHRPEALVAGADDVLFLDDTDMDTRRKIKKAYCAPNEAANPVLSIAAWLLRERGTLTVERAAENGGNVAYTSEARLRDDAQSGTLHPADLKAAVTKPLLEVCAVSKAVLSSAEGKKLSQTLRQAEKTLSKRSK
Put plainly: Trypanosoma cruzi tyrosyl tRNA synthetase (TcYRS) _High Tyrosine SOP. Note: in the data most compounds retested in dose-response had high values. Type of assay: functional. To be noted: 30 µM.

Assay [8] deals with T4, Tyrosyl-tRNA synthetase, putative (Trypanosoma cruzi (strain CL Brener)). Put plainly: Trypanosoma cruzi tyrosyl tRNA synthetase (TcYRS) SOP. It counts as functional. To be noted: 30 µM.
Assay [9] has as its target Chromo domain-containing protein 1 (Saccharomyces cerevisiae (strain ATCC 204508 / S288c) (Baker's yeast)) (UniProt P32657). Put plainly: ScCHD-1 Enzyme Inhibition Assay. Note: in the data most compounds retested in dose-response had high values. It counts as functional. As to conditions: 30 µM.

Protein translocase subunit SecA (Escherichia coli (strain K12)), sequence (P10408 whole entry): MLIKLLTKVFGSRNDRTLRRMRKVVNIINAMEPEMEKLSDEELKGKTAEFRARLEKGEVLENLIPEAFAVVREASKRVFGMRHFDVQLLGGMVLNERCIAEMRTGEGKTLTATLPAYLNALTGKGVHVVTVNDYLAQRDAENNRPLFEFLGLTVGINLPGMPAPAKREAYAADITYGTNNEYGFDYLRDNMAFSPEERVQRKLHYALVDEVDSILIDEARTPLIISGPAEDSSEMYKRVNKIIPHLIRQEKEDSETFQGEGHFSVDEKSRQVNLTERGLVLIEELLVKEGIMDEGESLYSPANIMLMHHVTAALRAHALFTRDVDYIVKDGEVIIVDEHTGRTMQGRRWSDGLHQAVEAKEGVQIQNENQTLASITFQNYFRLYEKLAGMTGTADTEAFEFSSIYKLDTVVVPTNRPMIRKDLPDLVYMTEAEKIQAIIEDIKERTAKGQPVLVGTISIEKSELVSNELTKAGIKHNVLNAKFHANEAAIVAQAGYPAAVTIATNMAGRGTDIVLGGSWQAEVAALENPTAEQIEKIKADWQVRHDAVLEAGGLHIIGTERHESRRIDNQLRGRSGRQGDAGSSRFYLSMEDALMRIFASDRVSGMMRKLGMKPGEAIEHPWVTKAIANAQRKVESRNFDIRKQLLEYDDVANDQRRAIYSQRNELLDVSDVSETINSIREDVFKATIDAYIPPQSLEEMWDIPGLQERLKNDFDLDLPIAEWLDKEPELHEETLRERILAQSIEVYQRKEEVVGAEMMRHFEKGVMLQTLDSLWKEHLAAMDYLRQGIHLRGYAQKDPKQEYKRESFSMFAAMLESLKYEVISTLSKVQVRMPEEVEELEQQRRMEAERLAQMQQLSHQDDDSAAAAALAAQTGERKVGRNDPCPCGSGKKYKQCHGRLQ
Chromo domain-containing protein 1 (Saccharomyces cerevisiae (strain ATCC 204508 / S288c) (Baker's yeast)), sequence (P32657 whole entry, the tested form may be a part): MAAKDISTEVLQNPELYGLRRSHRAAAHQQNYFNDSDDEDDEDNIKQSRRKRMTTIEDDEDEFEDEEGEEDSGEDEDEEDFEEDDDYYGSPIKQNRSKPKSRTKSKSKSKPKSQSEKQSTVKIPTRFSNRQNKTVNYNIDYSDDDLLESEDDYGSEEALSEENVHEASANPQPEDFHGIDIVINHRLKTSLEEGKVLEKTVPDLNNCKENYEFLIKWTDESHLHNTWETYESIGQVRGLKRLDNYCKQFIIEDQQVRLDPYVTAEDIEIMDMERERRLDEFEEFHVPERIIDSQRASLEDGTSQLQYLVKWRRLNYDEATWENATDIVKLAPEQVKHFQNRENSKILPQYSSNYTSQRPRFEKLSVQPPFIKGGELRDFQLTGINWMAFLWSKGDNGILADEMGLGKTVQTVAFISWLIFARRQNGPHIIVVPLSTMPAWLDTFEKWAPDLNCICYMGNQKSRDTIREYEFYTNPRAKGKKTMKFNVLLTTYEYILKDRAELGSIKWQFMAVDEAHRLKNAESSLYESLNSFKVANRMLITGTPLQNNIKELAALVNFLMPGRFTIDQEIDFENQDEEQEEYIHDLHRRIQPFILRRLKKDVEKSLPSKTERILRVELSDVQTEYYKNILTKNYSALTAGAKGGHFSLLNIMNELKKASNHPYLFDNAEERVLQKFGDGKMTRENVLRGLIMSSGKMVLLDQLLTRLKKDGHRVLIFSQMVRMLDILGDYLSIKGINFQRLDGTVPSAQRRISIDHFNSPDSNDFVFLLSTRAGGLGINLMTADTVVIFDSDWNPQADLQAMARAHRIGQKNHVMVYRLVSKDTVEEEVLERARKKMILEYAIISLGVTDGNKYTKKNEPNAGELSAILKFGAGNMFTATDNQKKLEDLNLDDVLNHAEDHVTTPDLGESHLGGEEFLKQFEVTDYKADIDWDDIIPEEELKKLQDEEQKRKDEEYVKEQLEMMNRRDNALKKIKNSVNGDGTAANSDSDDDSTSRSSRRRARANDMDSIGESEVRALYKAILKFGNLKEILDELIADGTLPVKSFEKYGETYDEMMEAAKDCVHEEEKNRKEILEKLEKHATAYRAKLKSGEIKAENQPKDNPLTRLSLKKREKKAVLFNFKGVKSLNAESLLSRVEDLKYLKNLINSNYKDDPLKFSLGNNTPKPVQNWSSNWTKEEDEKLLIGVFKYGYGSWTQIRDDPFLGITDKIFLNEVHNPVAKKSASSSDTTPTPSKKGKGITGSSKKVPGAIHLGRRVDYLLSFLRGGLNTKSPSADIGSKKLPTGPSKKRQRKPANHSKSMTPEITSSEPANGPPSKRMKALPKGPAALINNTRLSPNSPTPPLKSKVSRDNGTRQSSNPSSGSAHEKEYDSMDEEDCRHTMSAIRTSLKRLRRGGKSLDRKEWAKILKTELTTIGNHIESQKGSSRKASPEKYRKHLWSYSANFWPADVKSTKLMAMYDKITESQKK
Sialic acid-binding Ig-like lectin 9 (Homo sapiens), sequence (Q9Y336 whole entry): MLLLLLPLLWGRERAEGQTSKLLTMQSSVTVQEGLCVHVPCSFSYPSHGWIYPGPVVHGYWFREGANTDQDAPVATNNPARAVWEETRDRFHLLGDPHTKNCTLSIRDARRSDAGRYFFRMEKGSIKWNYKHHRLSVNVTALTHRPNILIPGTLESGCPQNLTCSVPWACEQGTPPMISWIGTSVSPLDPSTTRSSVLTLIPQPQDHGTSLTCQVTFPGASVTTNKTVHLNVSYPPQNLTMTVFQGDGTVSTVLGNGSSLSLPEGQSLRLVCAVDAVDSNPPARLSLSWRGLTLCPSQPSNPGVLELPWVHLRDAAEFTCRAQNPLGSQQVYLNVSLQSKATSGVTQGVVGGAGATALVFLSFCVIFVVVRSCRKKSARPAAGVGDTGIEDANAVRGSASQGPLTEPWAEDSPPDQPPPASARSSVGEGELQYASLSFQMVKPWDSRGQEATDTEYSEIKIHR

With `COc1ccc(C(C(=O)O)N2CCCN(C3CCCC3)CC2)cc1OC` (stereo unspecified), the Percent Effect in assay [1] is -8.69%; in assay [2] it was 0%; in assay [3] it was -2.66%; in [4] it was -4.35%; in the assay with Trypanosoma cruzi, -3.81%; in assay [5] it was -2.23%. Moreover, the Percent Effect in assay [6] was -0.429%; in the assay listed under Homo sapiens, 16%; in assay [7] it was -9.68%; in assay [8], -1.24%; in assay [9], -4.58%.
For `CCc1nc(CC(=O)NCC(Cc2ccc(F)cc2)C(N)=O)cs1` (stereo unspecified), the Percent Effect is -8.91% in [1]; 5.26% in assay [2]; -6.2% in [3]; 10.1% in assay [4]; 7.89% with Trypanosoma cruzi; -3.55% in [5]. Moreover, the Percent Effect in assay [6] is -2.21%; in the assay filed under Homo sapiens, 11.5%; in assay [7] it was 4.25%; in assay [8], 13%; in [9] it was -14.4%.
For `O=C(O)C1CCCCN1C(=O)c1cccc(C(F)(F)F)c1` (stereo unspecified), the Percent Effect in assay [1] was -6.15%; in assay [2], 13.2%; in assay [3], -2.92%; in [4], 7.67%; in the assay on Trypanosoma cruzi, 1.4%; in assay [5], -2.88%. The Percent Effect was 2.62% in assay [6]; -1.55% in the assay filed under Homo sapiens; 4.43% in [7]; 16.1% in assay [8]; 3.59% in assay [9].
With `CC(C(=O)NCCCn1ccnc1)n1cc(Br)cn1` (stereo unspecified), the Percent Effect in [1] is -3.65%; in assay [2] it was 2.6%; in assay [3], -2.79%; in [4], 7.47%; in the assay on Trypanosoma cruzi it was 3.83%; in assay [5] it was -33.1%. The Percent Effect in assay [6] was 10.7%; in the assay listed under Homo sapiens, -6.92%; in assay [7] it was 7.53%; in [8], 18.5%; in assay [9] it was -2%.
For `COc1ncnc2c1CCN(c1cc(C(F)(F)F)ncn1)CC2`, the Percent Effect is -3.48% in [1]; 8% in assay [2]; 4.03% in assay [3]; -3.21% in [4]; -6.56% in the assay on Trypanosoma cruzi; -57.5% in [5]. In addition, the Percent Effect in [6] is 6.67%; in the assay filed under Homo sapiens, 20.9%; in assay [7] it was -1.04%; in assay [8], 7.5%; in assay [9] it was -7.82%.
For the molecule `Cc1cc(C(=O)NCc2ccccn2)no1`, the Percent Effect is 0.824% in assay [1]; 2.7% in assay [2]; -14.1% in [3]; -0.919% in [4]; 2.92% in the assay on Trypanosoma cruzi; -3.21% in assay [5]. Moreover, the Percent Effect in [6] is 6.49%; in the assay listed under Homo sapiens, 7.17%; in assay [7] it was 3.45%; in assay [8], -63%; in [9], 0.179%.
Regarding `COCCNC(=O)Nc1ccc(-n2cncn2)c(F)c1`, the Percent Effect in [1] is -6.54%; in [2], 0%; in assay [3] it was -12.8%; in assay [4], 0.712%; in the assay on Trypanosoma cruzi, -4.7%; in assay [5], 0%. Further, the Percent Effect in [6] was 4.51%; in the assay filed under Homo sapiens it was 28.2%; in assay [7] it was 2.45%; in assay [8], 0%; in assay [9], -7.16%.
Regarding `COc1ccc(CC(=O)N2CCCN(c3ccc(C#N)cc3)CC2)cc1`, the Percent Effect was -3.96% in [1]; -5.26% in assay [2]; 8.87% in assay [3]; -0.428% in [4]; -5.75% with Trypanosoma cruzi; -8.28% in assay [5]. For the same molecule, the Percent Effect in assay [6] is 11.8%; in the assay filed under Homo sapiens, -1.35%; in assay [7], -3.19%; in [8] it was 2.6%; in assay [9] it was -7.99%.
For `c1ccc2oc(CCCN3CCOC(Cn4cccn4)C3)nc2c1` (stereo unspecified), the Percent Effect is -3.85% in [1]; 5.2% in assay [2]; 0.772% in [3]; 0.668% in assay [4]; 6.56% in the assay on Trypanosoma cruzi; -3.16% in assay [5]. Also, the Percent Effect in [6] came out at 0.889%; in the assay filed under Homo sapiens it was 7.24%; in assay [7], 0%; in assay [8] it was 7.06%; in assay [9], 5.28%.
Consider `O=C(Cc1ccccn1)N1CCc2nc(-c3cnccn3)nc(O)c2C1`, for which the Percent Effect in [1] was -2.77%; in [2], 12.2%; in assay [3] it was 8.84%; in assay [4] it was -3.28%; in the assay with Trypanosoma cruzi, 0.593%; in [5] it was 3.48%. Moreover, the Percent Effect is 12.6% in assay [6]; 9.22% in the assay listed under Homo sapiens; 4.3% in assay [7]; 9.09% in [8]; -9.74% in [9].
In the case of `Cc1noc([C@@H]2CCCN2C(=O)C2CCN(C(=O)C3CCC3)CC2)n1`, the Percent Effect was -2.73% in assay [1]; 5.48% in assay [2]; 27.2% in [3]; -1.91% in assay [4]; -6.27% in the assay on Trypanosoma cruzi; 0.909% in assay [5]. In addition, the Percent Effect came to 11.7% in assay [6]; 27.9% in the assay listed under Homo sapiens; 0% in assay [7]; 5% in assay [8]; 98.2% in [9].

For the origin of these results see ChEMBL document CHEMBL3988442, “University of Dundee, Small-Polar-MMV Screening Library” (2021).
